Experimental data from PubChem BioAssay (EPA / NIEHS).
Values joined by “and” are separate entries in the source; they are usually repeats but may differ in a detail not shown here. Equal values may be shown once. Inconclusive results are not listed. More than one record can exist for a structure, and the calls need not agree. Active and inactive are the calls of the source. Rule for the calls, unless noted: active = hit-call score of the fitted dose curve at least 0.9, where 1 is the maximum; inactive = score below 0.9.

Experiments:
[1] = target: Nuclear respiratory factor 1 (Homo sapiens) (UniProt Q16656); assay: ATG_NRF1_CIS: Attagene CIS-FACTORIAL HepG2 Assay for human Nuclear Respiratory Factor 1 (NRF1) Orphan Gene (AID 2282987); settings: HepG2 NRF1 cis-element reporter, Attagene multiplex; actives raise or lower the signal
Summary of the method: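 Endogenous NRF1-driven reporter transcription measured in transiently transfected human HepG2 liver cells. Readout: reporter mRNA by RT-PCR and capillary electrophoresis with fluorescence detection, 24 h post-dosing. Gain or loss of signal fitted relative to DMSO baseline.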

[2] = ATG_NFI_CIS: Attagene CIS-FACTORIAL HepG2 Assay for human Nuclear Factor I (NFI) (AID 2282989); settings: HepG2 cis-regulatory reporter, NFI response element transcription; actives raise or lower the signal
Summary of the method: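 Reporter transcripts were measured by RT-PCR with fluorescent primer extension and capillary electrophoresis 24 h post-treatment. HepG2 cells carried transiently transfected cis-regulated reporter constructs reporting endogenous factor activity; gain or loss fitted against DMSO baseline.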

[3] = target: Myc proto-oncogene protein (Homo sapiens) (UniProt P01106); assay: ATG_Myc_CIS: Attagene CIS-FACTORIAL HepG2 Assay for human Myelocytomatosis (Myc) Proto-Oncogene Transcription Factor (AID 2282990); settings: HepG2, Attagene cis-reporter transcription factor activity; actives raise or lower the signal
Summary of the method: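 After 24 h chemical treatment of HepG2 cells carrying multiplexed cis-regulated reporter constructs, reporter transcripts quantified by RT-PCR and capillary electrophoresis of fluorescent fragments. Gain or loss fitted against DMSO baseline.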

[4] = ATG_NF_kB_CIS: Attagene CIS-FACTORIAL HepG2 Assay for human Nuclear Factor Kappa B (NF-kB) (AID 2282991); settings: HepG2 Attagene cis-factorial NF-kB reporter mRNA; actives raise or lower the signal
Summary of the method: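 Read-out: reporter transcript levels quantified by RT-PCR plus capillary electrophoresis of 6-FAM-labelled, HpaI-cut fragments. Transfected HepG2 cells, 24 h compound exposure, endogenous NF-kB-driven cis element; gain or loss scored versus DMSO.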

[5] = ATG_NRF2_ARE_CIS: Attagene CIS-FACTORIAL HepG2 Assay for human Nuclear Factor Erythroid 2 Related Factor 2 (NFR2) response to Antioxidant Response Elements (ARE) (AID 2282992); settings: HepG2 Attagene ARE/NRF2 reporter, transcription factor activity; actives raise or lower the signal
Summary of the method: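 Transient MRTU transfection of HepG2; 24 h compound exposure; TriZol RNA, RT with oligo(dT), PCR, 6-FAM primer extension, HpaI cut, CE. Bidirectional fit vs DMSO.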

[6] = ATG_Oct_MLP_CIS: Attagene CIS-FACTORIAL HepG2 Assay for human Octamer-Binding Transcription Factor (Oct) (AID 2282993); settings: HepG2 Attagene cis-factorial Oct reporter, mRNA; actives raise or lower the signal
Summary of the method: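 Readout is reporter transcript level from RT-PCR with fluorescent primer extension and capillary electrophoresis, fitted in both directions against DMSO. Transfected HepG2 reporter units report endogenous factor activity after 24 h dosing.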

[7] = target: Cellular tumor antigen p53 (Homo sapiens) (UniProt P04637); assay: ATG_p53_CIS: Attagene CIS-FACTORIAL HepG2 Assay for human p53 Transcription Factor (AID 2282994); settings: HepG2 p53 cis-element reporter, Attagene mRNA; actives raise or lower the signal
Summary of the method: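 HepG2, transient MRTU transfection (cis promoter elements, endogenous TFs); 24 h dosing; RNA isolation, RT-PCR, 6-FAM primer extension, HpaI digest, CE fluorescence; bidirectional fit vs DMSO.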

[8] = BSK_3C_TissueFactor: BioMAP Diversity Plus: 3C Assay for Tissue Factor Biomarker Activity (AID 2282997); settings: BioMAP 3C HUVEC, tissue factor biomarker readout; actives raise or lower the signal
Summary of the method: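 Endothelial monolayers (human umbilical vein, primary) are dosed, incubated 24 h, and assayed for Tissue Factor by ELISA; DMSO serves as negative control for bidirectional fitting.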

[9] = BSK_3C_uPAR: BioMAP Diversity Plus: 3C Assay for Urokinase-type plasminogen activator receptor (uPAR) Biomarker Activity (AID 2282998); settings: BioMAP 3C HUVEC, uPAR biomarker ELISA; actives raise or lower the signal
Summary of the method: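 Cell-surface uPAR on HUVEC (3C system) read by ELISA at 24 h post-treatment, with DMSO as baseline and fitting in both directions. Parallel cultures stained with SRB to flag overt cytotoxicity.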

[10] = BSK_3C_VCAM1: BioMAP Diversity Plus: 3C Assay for Vascular cell adhesion molecule 1 (VCAM1) Biomarker Activity (AID 2282999); settings: BioMAP 3C HUVEC, VCAM1 ELISA, cytokine-stimulated; actives raise or lower the signal
Summary of the method: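 Endothelial cells from human umbilical vein are treated with test chemical. At 24 h, VCAM-1 is measured by ELISA, and responses in either direction are fitted relative to DMSO.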

[11] = BSK_4H_Eotaxin3: BioMAP Diversity Plus: 4H Assay for Eotaxin 3 Biomarker Activity (AID 2283000); settings: primary human endothelial cells (HUVEC); actives raise or lower the signal;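 for outcome: CCL26 protein level quantified by ELISA in parallel with SRB cytotoxicity check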
Summary of the method: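 ELISA quantitation of CCL26 (Eotaxin-3) protein from chemically dosed human vascular endothelial cells at 24 h; increases and decreases both scored relative to DMSO-treated baseline.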

[12] = read-out: Intercellular Adhesion Molecule 1 (ICAM1), ICAM1 (gene 3383); assay: BSK_3C_ICAM1: BioMAP Diversity Plus: 3C Assay for Intercellular Adhesion Molecule 1 (ICAM1) Biomarker Activity (AID 2283003); settings: primary human endothelial cells (HUVEC); actives raise or lower the signal
Summary of the method: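 Primary human umbilical vein endothelial cells in the BioMAP 3C system were exposed to chemicals for 24 h, then ICAM-1 was quantified by ELISA. Activity was fitted bidirectionally against the DMSO negative control baseline.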

[13] = BSK_3C_Proliferation: Cell Proliferation Assessment in the BioMAP Diversity Plus: 3C Assay (AID 2283006); settings: primary human endothelial cells (HUVEC);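 for AC50: potency may reflect either rise or fall in cell number versus DMSO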
Summary of the method: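 Human umbilical vein endothelial cells were grown sub-confluent and exposed to chemical for 48 h, then fixed with 10% TCA and stained with 0.1% sulforhodamine B; absorbance at 560 nm gave relative cell number, fitted bidirectionally against DMSO baseline.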

[14] = target: Nuclear receptor subfamily 1 group I member 2 (Homo sapiens) (UniProt O75469); assay: ATG_PXR_TRANS: Attagene TRANS-FACTORIAL HepG2 Assay for human Pregnane X Receptor (PXR) (AID 2283008; active = hit-call score of the fitted dose curve at least 0.9, where 1 is the maximum)
Summary of the method: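 Read-out is fluorescence of labelled reporter cDNA fragments separated by capillary electrophoresis after RT-PCR and HpaI digestion. Source: HepG2 cells carrying PXR-GAL4/UAS reporter constructs, treated 24 h; activity fitted upward relative to DMSO.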

[15] = target: human Peroxisome Proliferator-activated Receptor alpha (PPARa), PPARA (gene 5465) (UniProt Q07869); assay: ATG_PPARa_TRANS: Attagene TRANS-FACTORIAL HepG2 Assay for human Peroxisome Proliferator-activated Receptor alpha (PPARa) (AID 2283001; active = hit-call score of the fitted dose curve at least 0.9, where 1 is the maximum)
Summary of the method: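 Reporter transcripts from GAL4-UAS units in transfected HepG2 were quantified 24 h after dosing. Detection used reverse transcription, PCR, fluorescent primer extension and capillary electrophoresis, with DMSO as baseline.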

[16] = target: human Peroxisome Proliferator-activated Receptor delta (PPARd), PPARD (gene 5467) (UniProt Q03181); assay: ATG_PPARd_TRANS: Attagene TRANS-FACTORIAL HepG2 Assay for human Peroxisome Proliferator-activated Receptor delta (PPARd) (AID 2283002; active = hit-call score of the fitted dose curve at least 0.9, where 1 is the maximum)
Summary of the method: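 Read-out is induced reporter mRNA, quantified by RT-PCR with fluorescent labelling and capillary electrophoresis after 24 h dosing. Cells are HepG2 transiently carrying multiple GAL4-UAS reporter units driven by exogenous NR-GAL4 chimeras; DMSO serves as baseline.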

[17] = target: human Retinoic Acid Receptor beta (RARb), RARB (gene 5915) (UniProt P10826); assay: ATG_RARb_TRANS: Attagene TRANS-FACTORIAL HepG2 Assay for human Retinoic Acid Receptor beta (AID 2283004; active = hit-call score of the fitted dose curve at least 0.9, where 1 is the maximum)
Summary of the method: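 Fluorescent capillary-electrophoresis detection of GAL4-UAS reporter mRNA defines the endpoint, with induction over DMSO-treated wells scored as activity. Transiently transfected human hepatoma HepG2 cells expressing exogenous NR–Gal4 proteins are exposed to test chemicals for 24 h.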

[18] = target: Retinoic acid receptor alpha (Homo sapiens) (UniProt P10276); assay: ATG_RARa_TRANS: Attagene TRANS-FACTORIAL HepG2 Assay for human Retinoic Acid Receptor alpha (RARa) (AID 2283005; active = hit-call score of the fitted dose curve at least 0.9, where 1 is the maximum)
Summary of the method: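 Reporter transcripts, measured by RT-PCR with fluorescent labeling and capillary electrophoresis after 24 h dosing, reflect activity of an exogenous human RARa–GAL4 fusion in transiently transfected HepG2. Fitted for increase relative to DMSO.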

[19] = target: human Retinoic Acid Receptor gamma (RARg), RARG (gene 5916) (UniProt P13631); assay: ATG_RARg_TRANS: Attagene TRANS-FACTORIAL HepG2 Assay for human Retinoic Acid Receptor gamma (RARg) (AID 2283009; active = hit-call score of the fitted dose curve at least 0.9, where 1 is the maximum)
Summary of the method: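 HepG2 cells transiently transfected with multiplexed reporter units expressing chimeric RARg-GAL4 and GAL4-UAS-driven reporters; 24 h compound exposure. Reporter mRNA quantified by RT-PCR with fluorescent labelling and capillary electrophoresis; gain-of-signal fitted relative to DMSO baseline.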

Chain of Myc proto-oncogene protein (Homo sapiens) (P01106 whole entry, looked up, the tested form may be a part): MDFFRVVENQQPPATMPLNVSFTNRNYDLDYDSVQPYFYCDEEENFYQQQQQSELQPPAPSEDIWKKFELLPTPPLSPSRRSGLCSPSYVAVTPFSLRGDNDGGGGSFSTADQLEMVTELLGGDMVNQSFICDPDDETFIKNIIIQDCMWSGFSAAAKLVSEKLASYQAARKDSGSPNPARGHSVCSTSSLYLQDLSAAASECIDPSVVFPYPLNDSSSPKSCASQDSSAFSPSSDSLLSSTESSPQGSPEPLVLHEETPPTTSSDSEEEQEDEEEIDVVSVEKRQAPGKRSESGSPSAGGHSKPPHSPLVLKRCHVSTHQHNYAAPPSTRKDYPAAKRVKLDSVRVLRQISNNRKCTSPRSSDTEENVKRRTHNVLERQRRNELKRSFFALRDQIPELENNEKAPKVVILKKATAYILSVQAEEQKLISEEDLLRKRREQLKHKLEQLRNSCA
Chain of human Peroxisome Proliferator-activated Receptor alpha (PPARa), PPARA (gene 5465) (Q07869 whole entry, looked up, the tested form may be a part): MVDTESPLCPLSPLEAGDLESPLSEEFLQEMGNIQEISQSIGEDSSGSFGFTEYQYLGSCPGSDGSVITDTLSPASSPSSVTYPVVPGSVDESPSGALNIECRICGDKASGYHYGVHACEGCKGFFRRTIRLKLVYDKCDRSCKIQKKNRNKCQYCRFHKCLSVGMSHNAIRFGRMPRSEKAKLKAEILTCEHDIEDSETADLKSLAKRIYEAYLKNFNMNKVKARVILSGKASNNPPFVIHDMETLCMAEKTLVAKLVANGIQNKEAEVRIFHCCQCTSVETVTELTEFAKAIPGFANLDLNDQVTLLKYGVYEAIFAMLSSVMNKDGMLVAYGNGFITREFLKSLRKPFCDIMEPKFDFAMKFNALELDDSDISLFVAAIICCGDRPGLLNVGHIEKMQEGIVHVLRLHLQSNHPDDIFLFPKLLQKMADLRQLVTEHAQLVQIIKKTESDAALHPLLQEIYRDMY
Chain of Retinoic acid receptor alpha (Homo sapiens) (P10276 whole entry, looked up, the tested form may be a part): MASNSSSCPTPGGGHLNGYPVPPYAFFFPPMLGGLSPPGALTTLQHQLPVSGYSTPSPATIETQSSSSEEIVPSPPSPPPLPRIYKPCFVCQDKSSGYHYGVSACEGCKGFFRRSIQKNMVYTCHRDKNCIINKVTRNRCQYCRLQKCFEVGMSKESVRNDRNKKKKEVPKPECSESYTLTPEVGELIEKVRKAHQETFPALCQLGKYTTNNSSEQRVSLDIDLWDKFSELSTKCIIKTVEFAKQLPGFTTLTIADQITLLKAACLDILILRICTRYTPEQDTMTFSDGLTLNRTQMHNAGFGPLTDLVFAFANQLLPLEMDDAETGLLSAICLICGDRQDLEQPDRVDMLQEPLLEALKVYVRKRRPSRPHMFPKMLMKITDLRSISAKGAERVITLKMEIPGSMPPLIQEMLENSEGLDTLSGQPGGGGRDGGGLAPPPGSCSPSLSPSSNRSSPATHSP
Chain of Nuclear receptor subfamily 1 group I member 2 (Homo sapiens) (O75469 whole entry, looked up, the tested form may be a part): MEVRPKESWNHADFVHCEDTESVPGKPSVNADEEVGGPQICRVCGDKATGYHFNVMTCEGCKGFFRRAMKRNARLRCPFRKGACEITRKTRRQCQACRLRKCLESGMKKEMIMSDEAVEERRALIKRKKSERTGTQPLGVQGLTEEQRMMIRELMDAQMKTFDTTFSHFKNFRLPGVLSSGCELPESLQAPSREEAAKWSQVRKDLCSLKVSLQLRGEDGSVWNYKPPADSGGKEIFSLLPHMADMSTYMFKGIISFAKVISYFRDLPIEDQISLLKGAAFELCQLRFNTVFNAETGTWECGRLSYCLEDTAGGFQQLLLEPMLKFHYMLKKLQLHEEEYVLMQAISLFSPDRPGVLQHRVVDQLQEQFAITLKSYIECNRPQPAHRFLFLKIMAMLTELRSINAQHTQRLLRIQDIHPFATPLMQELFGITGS
Chain of Nuclear respiratory factor 1 (Homo sapiens) (Q16656 whole entry, looked up): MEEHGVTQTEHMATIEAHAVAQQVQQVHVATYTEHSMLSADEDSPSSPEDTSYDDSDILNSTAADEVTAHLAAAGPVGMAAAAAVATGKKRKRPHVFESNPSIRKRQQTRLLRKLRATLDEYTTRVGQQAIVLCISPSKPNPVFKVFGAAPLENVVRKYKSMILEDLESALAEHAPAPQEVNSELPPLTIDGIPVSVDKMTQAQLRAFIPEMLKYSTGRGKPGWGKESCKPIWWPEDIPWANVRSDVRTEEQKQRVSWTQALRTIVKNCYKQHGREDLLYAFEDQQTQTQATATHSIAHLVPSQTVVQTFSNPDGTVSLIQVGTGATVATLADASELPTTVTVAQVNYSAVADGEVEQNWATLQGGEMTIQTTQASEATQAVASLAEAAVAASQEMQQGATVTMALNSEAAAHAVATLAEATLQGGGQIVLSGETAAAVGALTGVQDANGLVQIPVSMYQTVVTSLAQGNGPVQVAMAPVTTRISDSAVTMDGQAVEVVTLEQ
Chain of Cellular tumor antigen p53 (Homo sapiens) (P04637 whole entry, looked up): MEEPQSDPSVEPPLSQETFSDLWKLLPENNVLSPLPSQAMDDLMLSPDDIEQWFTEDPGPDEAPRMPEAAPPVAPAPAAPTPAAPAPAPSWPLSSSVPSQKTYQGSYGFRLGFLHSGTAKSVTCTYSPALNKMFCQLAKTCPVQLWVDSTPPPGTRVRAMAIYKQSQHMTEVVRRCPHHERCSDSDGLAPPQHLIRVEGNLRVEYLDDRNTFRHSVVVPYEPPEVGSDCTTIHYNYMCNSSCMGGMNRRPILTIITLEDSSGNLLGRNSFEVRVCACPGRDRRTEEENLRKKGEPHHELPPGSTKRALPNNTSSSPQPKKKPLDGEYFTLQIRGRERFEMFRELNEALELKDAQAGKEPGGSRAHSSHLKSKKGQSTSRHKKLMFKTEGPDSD
Chain of human Retinoic Acid Receptor beta (RARb), RARB (gene 5915) (P10826 whole entry, looked up, the tested form may be a part): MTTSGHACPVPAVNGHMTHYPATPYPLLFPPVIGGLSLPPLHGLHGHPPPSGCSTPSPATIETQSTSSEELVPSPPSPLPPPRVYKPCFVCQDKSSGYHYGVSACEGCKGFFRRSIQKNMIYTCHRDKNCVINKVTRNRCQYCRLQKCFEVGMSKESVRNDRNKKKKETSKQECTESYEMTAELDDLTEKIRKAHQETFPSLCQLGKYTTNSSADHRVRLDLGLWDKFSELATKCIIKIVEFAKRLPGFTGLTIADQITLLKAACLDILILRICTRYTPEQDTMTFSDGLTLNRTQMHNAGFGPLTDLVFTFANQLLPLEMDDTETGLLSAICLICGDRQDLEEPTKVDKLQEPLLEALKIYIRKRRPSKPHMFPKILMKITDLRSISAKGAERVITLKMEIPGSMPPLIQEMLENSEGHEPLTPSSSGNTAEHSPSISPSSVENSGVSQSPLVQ
Chain of human Retinoic Acid Receptor gamma (RARg), RARG (gene 5916) (P13631 whole entry, looked up, the tested form may be a part): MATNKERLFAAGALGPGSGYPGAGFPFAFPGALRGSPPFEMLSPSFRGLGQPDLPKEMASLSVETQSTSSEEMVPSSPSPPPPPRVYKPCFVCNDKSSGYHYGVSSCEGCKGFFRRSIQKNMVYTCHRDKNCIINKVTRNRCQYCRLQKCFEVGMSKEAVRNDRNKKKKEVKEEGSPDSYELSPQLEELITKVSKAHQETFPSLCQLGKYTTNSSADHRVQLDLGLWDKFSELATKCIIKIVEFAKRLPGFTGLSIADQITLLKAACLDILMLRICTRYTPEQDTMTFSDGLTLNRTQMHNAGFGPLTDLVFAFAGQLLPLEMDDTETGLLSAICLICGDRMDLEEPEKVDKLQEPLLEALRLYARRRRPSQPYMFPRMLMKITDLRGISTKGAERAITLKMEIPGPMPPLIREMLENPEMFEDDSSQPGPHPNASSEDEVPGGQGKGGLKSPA
Chain of human Peroxisome Proliferator-activated Receptor delta (PPARd), PPARD (gene 5467) (Q03181 whole entry, looked up, the tested form may be a part): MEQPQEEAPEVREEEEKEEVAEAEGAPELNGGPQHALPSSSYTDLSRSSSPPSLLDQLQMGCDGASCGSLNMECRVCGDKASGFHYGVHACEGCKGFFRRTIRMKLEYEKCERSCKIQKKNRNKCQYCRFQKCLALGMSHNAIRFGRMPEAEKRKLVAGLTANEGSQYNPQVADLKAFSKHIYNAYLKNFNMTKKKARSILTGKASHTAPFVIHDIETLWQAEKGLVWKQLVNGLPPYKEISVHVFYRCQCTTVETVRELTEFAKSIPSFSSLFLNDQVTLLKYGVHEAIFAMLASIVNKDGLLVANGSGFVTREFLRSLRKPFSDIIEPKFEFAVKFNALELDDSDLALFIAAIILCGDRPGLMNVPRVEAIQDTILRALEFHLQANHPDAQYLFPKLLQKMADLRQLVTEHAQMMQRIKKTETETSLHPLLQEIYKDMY

Structure (SMILES): CN1CCN(c2ccccc2/C=C2\SCCN(c3ccc(Cl)c(Cl)c3)C2=O)CC1
- outcome [1]: inactive
- outcome [2]: inactive
- outcome [3]: inactive
- outcome [4]: inactive
- AC50 [5]: 3.7 µM (active)
- outcome [6]: inactive
- outcome [7]: inactive
- AC50 [8]: 6.4 µM (active)
- AC50 [9]: 16.2 µM (active)
- outcome [10]: inactive
- outcome [11]: inactive
- outcome [12]: inactive
- AC50 [13]: 5.3 µM (active)
- AC50 [14]: 3.7 µM (active)

Structure (SMILES): OCCC(F)(F)C(F)(F)C(F)(F)C(F)(F)C(F)(F)C(F)(F)F
- outcome [1]: inactive
- AC50 [2]: 153 µM (active)
- outcome [2]: inactive
- outcome [3]: inactive
- AC50 [5]: 50.3 µM (active)
- outcome [5]: inactive
- AC50 [6]: 136 µM (active)
- outcome [6]: inactive
- outcome [7]: inactive
- AC50 [8]: 46.3 µM (active) and 30 µM (active)
- outcome [8]: inactive
- AC50 [9]: 43.6 µM (active) and 47.3 µM (active)
- outcome [9]: inactive
- AC50 [10]: 51.7 µM (active)
- outcome [10]: inactive
- AC50 [11]: 0.436 µM (active)
- outcome [11]: inactive
- outcome [15]: inactive
- outcome [16]: inactive
- AC50 [12]: 54.7 µM (active) and 44.7 µM (active)
- outcome [12]: inactive
- outcome [17]: inactive
- outcome [18]: inactive
- AC50 [13]: 46.5 µM (active) and 56.6 µM (active)
- outcome [13]: inactive
- outcome [14]: inactive
- outcome [19]: inactive

Structure (SMILES): CC(O)CO (stereo not drawn)
- outcome [1]: inactive
- outcome [2]: inactive
- outcome [3]: inactive
- outcome [4]: inactive
- outcome [5]: inactive
- outcome [6]: inactive
- outcome [7]: inactive
- outcome [8]: inactive
- outcome [9]: inactive
- outcome [10]: inactive
- outcome [11]: inactive
- outcome [15]: inactive
- outcome [12]: inactive
- outcome [17]: inactive
- outcome [18]: inactive
- outcome [13]: inactive
- outcome [19]: inactive
